Experiments:
Assay in all cases: DAPPL (digital affinity profiling via proximity ligation, sequencing); 10 mM Tris-HCl pH 7.5, 50 mM NaCl, 1 mM DTT, 4% glycerol, room temperature, 30 min; GST-TFs on glutathione beads, 16-mer random dsDNA library, 0.1% formaldehyde crosslink after washing; high values mean tight binding
FEV = target: T1, FEV (Homo sapiens, UniProt Q99581 1-238); settings: protein: recombinant; tags: N-terminal GST; dsDNA, one strand shown
T1 sequence: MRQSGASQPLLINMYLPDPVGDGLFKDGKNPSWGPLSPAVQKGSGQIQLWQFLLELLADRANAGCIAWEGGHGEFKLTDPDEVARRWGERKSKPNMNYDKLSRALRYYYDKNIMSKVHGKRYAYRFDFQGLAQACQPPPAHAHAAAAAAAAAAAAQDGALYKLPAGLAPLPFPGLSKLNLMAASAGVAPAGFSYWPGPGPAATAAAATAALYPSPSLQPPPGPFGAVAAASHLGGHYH
Method in brief: (§1)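 Sequencing on an Illumina NextSeq500 followed washing, crosslinking with 0.1% formaldehyde, proximity ligation (BsaI/T4 ligase, 1 h, 37 °C) and PCR amplification of pools that had been incubated for 30 min at room temperature with 200 nmole of a random double-stranded 16-mer DNA library in Tris/NaCl/DTT/glycerol buffer. Each pool held DNA-barcoded human transcription factors, expressed in yeast as GST fusions and captured on glutathione beads, plus a tag-only sample. Binding signal is a hexamer's read frequency for a factor divided by its frequency in the tag-only sample.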

ETV5 = ETV5 (Homo sapiens, UniProt P41161 1-510); settings: protein: recombinant; tags: N-terminal GST; dsDNA, one strand shown
Method in brief: as §1

HSF1 = HSF1 (Homo sapiens, UniProt Q00613 1-529); settings: protein: recombinant; tags: N-terminal GST; chain copies: 3; dsDNA, one strand shown
Method in brief: as §1

SPIC = target: T2, SPIC (Homo sapiens, UniProt Q8N5J4 1-248); settings: protein: recombinant; tags: N-terminal GST; dsDNA, one strand shown
T2 sequence: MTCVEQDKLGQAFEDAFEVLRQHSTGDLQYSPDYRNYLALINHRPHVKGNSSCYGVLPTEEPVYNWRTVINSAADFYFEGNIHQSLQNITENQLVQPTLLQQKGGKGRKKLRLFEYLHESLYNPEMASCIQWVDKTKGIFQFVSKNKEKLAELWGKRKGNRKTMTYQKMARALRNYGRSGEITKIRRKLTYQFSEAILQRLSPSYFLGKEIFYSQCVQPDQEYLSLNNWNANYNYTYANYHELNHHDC
Method in brief: as §1

ELF4 = ELF4 (Homo sapiens, UniProt Q99607 1-663); settings: protein: recombinant; tags: N-terminal GST; dsDNA, one strand shown
Method in brief: as §1

ELK4 = target: T3, ELK4 (Homo sapiens, UniProt P28324-2 1-405); settings: protein: recombinant; tags: N-terminal GST; dsDNA, one strand shown
T3 sequence: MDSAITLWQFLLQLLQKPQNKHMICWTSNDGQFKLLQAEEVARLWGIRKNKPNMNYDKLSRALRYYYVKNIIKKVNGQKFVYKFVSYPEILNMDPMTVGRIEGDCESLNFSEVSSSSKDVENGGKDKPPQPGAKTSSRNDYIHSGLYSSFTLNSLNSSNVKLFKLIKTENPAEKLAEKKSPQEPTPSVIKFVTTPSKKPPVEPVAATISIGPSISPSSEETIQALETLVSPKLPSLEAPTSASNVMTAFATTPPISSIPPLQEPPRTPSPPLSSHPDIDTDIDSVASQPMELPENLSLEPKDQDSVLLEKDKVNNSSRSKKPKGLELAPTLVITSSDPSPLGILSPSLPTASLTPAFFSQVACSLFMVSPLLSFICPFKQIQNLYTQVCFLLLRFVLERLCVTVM
Method in brief: as §1

ETV2 = target: T4, ETV2 (Homo sapiens, UniProt O00321 1-342); settings: protein: recombinant; tags: N-terminal GST; dsDNA, one strand shown
T4 sequence: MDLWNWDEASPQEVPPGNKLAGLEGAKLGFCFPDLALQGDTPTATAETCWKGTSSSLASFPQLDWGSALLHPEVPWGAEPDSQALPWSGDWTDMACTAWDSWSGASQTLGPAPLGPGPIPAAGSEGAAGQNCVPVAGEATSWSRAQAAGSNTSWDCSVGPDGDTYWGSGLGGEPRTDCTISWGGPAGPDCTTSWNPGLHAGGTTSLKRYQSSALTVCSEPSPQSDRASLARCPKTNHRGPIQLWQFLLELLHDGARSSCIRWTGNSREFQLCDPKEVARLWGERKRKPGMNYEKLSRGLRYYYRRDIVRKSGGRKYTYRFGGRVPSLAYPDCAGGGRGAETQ
Method in brief: as §1

ELF3 = target: T5, ELF3 (Homo sapiens, UniProt P78545 1-371); settings: protein: recombinant; tags: N-terminal GST; dsDNA, one strand shown
T5 sequence: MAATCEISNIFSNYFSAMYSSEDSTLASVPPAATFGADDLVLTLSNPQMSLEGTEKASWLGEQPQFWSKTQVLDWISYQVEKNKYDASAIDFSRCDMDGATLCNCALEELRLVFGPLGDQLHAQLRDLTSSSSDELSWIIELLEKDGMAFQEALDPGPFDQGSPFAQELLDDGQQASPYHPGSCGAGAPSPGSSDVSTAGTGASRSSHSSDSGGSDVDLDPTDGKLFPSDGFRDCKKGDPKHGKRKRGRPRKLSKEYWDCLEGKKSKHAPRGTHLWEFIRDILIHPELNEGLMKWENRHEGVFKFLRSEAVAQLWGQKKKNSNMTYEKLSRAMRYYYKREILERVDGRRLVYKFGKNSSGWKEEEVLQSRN
Method in brief: as §1

CRX = CRX (Homo sapiens, UniProt O43186 1-299); settings: protein: recombinant; tags: N-terminal GST; dsDNA, one strand shown
Method in brief: as §1

ETV1 = ETV1 (Homo sapiens, UniProt P50549 1-477); settings: protein: recombinant; tags: N-terminal GST; dsDNA, one strand shown
Method in brief: as §1

ERF = target: T6, ERF (Homo sapiens, UniProt P50548 1-548); settings: protein: recombinant; tags: N-terminal GST; dsDNA, one strand shown
T6 sequence: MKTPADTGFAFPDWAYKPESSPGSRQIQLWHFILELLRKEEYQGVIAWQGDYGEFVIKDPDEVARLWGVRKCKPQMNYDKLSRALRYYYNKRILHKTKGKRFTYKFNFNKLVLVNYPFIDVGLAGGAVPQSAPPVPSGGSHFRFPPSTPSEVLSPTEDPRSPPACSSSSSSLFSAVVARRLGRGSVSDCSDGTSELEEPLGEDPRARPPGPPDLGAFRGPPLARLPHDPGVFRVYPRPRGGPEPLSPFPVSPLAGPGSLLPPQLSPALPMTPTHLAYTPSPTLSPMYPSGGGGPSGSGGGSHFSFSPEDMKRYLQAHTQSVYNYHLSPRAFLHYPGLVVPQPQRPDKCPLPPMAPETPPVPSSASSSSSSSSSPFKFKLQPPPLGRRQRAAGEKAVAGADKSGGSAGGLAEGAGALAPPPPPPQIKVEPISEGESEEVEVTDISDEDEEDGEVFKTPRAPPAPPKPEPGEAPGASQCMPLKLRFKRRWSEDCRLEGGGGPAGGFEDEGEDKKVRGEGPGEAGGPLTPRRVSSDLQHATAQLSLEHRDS
Method in brief: as §1

ETV3L = target: T7, ETV3L (Homo sapiens, UniProt Q6ZN32 1-361); settings: protein: recombinant; tags: N-terminal GST; dsDNA, one strand shown
T7 sequence: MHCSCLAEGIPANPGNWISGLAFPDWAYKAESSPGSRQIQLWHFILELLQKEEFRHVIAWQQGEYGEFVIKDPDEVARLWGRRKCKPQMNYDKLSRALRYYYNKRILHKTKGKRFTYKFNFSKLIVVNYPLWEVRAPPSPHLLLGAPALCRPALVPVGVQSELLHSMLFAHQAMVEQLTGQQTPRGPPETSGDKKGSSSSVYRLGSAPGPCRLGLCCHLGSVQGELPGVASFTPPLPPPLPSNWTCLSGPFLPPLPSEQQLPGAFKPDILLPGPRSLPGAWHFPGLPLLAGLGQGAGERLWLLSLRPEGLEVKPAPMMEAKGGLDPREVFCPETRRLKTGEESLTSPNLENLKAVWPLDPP
Method in brief: as §1

ETS2 = target: T8, ETS2 (Homo sapiens, UniProt P15036 1-469); settings: protein: recombinant; tags: N-terminal GST; dsDNA, one strand shown
T8 sequence: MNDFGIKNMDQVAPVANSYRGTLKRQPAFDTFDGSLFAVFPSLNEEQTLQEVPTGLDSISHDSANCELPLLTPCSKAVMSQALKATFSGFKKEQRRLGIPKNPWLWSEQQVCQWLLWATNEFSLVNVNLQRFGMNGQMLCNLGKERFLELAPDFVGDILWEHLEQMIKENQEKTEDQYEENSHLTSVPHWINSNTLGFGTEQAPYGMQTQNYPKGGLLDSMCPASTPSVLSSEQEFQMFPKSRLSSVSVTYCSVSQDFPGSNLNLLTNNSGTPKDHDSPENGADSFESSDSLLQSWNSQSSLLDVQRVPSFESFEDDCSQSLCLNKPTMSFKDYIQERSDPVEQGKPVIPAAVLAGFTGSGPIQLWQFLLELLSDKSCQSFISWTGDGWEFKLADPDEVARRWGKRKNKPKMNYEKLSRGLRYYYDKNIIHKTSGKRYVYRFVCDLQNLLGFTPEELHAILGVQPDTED
Method in brief: as §1

SPDEF = target: T9, SPDEF (Homo sapiens, UniProt O95238 1-335); settings: protein: recombinant; tags: N-terminal GST; dsDNA, one strand shown
T9 sequence: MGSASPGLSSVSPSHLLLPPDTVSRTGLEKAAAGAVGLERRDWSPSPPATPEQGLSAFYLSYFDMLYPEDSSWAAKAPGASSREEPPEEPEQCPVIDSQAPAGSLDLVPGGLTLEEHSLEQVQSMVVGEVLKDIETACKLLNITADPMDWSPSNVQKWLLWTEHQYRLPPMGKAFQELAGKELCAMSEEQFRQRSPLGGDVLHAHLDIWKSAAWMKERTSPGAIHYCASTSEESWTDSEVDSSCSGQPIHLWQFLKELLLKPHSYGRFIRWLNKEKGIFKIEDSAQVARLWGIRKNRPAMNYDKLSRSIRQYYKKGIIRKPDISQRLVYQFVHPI
Method in brief: as §1

ETV7 = target: T10, ETV7 (Homo sapiens, UniProt Q9Y603 1-341); settings: protein: recombinant; tags: N-terminal GST; dsDNA, one strand shown
T10 sequence: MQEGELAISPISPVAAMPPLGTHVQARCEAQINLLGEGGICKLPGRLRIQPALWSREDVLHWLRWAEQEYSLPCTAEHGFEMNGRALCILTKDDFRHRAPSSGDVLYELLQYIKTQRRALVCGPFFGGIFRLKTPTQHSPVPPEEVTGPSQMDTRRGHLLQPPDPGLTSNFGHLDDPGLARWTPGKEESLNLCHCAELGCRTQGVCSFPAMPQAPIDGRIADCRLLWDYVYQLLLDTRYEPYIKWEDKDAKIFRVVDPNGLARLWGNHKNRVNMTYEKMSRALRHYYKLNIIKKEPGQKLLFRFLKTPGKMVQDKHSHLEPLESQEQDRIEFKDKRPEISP
Method in brief: as §1

ELF5 = target: T11, ELF5 (Homo sapiens, UniProt Q9UKW6-2 1-255); settings: protein: recombinant; tags: N-terminal GST; dsDNA, one strand shown
T11 sequence: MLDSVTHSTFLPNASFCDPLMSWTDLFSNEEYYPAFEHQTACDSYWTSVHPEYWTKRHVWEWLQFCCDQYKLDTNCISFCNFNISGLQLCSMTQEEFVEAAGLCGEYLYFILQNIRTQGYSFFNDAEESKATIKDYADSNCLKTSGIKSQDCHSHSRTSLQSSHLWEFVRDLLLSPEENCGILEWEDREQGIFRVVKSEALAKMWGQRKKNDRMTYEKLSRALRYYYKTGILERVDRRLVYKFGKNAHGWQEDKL
Method in brief: as §1

ETV3 = target: T12, ETV3 (Homo sapiens, UniProt P41162-2 1-143); settings: protein: recombinant; tags: N-terminal GST; dsDNA, one strand shown
T12 sequence: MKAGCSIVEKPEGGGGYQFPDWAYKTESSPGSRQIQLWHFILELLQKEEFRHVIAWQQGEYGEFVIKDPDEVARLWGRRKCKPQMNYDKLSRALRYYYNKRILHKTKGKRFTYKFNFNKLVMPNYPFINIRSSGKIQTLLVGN
Method in brief: as §1

ETV6 = ETV6 (Homo sapiens, UniProt P41212 1-452); settings: protein: recombinant; tags: N-terminal GST; dsDNA, one strand shown
Method in brief: as §1

Sequence of ETV1 (P50549 whole entry): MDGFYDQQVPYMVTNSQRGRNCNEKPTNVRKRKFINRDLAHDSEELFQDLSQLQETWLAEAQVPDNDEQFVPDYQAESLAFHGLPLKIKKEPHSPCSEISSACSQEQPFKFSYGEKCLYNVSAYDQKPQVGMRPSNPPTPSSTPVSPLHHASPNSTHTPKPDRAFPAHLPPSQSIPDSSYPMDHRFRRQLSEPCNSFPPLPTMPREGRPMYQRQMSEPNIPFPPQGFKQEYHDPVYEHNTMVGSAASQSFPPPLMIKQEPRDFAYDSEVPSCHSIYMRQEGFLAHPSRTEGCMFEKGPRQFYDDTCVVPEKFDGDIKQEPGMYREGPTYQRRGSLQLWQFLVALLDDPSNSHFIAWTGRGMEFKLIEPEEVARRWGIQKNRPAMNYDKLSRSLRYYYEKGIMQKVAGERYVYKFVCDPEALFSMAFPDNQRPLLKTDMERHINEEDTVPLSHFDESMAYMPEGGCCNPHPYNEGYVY
Sequence of ELF4 (Q99607 whole entry): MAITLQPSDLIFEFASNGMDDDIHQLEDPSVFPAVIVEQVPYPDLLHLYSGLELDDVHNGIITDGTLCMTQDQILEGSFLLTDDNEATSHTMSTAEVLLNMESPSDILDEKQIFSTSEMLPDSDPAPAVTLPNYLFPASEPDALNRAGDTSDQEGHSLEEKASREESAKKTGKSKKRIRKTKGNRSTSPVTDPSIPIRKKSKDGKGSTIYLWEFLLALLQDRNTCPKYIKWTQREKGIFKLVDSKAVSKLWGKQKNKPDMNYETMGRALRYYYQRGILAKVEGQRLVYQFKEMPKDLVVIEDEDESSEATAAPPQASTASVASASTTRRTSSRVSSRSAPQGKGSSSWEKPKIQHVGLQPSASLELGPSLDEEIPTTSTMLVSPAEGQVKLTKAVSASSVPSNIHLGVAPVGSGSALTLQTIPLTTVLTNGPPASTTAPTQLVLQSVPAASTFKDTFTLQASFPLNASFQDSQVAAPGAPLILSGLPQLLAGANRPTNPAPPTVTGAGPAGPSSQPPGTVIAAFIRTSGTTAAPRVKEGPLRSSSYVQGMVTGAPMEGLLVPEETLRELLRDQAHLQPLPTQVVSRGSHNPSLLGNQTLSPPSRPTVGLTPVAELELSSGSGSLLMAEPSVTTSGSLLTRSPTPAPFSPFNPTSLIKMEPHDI
Sequence of ETV6 (P41212 whole entry): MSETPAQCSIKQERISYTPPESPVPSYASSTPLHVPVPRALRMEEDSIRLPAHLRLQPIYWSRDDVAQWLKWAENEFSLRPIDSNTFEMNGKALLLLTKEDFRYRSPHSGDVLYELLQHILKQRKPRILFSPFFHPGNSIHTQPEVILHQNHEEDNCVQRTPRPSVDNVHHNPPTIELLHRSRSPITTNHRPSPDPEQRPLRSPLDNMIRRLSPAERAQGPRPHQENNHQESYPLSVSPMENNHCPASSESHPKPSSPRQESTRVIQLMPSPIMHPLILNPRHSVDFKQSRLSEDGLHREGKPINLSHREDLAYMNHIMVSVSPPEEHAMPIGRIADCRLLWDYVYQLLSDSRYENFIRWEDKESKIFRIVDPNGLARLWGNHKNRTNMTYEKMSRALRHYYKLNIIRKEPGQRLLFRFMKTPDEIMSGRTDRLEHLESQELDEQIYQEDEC
Sequence of CRX (O43186 whole entry): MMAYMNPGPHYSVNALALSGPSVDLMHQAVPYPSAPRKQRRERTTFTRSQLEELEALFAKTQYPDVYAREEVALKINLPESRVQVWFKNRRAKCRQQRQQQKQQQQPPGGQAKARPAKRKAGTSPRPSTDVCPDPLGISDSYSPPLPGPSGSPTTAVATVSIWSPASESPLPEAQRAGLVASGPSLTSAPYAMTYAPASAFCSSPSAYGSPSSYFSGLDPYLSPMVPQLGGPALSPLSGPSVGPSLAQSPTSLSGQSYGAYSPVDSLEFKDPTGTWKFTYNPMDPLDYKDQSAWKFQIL
Sequence of ETV5 (P41161 whole entry): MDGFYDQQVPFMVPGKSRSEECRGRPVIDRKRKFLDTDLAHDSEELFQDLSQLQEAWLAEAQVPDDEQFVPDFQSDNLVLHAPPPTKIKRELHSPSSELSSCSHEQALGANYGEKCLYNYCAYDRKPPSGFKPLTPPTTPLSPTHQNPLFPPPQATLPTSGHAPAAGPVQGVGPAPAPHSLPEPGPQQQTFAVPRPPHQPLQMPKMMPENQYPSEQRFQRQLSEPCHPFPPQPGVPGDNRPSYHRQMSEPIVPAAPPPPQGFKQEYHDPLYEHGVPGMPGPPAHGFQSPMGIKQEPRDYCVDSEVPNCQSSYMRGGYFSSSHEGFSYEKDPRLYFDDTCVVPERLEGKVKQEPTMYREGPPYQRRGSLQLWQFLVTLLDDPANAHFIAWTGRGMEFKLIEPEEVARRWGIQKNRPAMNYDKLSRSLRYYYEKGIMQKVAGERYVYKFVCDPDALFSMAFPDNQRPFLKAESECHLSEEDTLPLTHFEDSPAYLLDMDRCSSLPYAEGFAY
Sequence of HSF1 (Q00613 whole entry): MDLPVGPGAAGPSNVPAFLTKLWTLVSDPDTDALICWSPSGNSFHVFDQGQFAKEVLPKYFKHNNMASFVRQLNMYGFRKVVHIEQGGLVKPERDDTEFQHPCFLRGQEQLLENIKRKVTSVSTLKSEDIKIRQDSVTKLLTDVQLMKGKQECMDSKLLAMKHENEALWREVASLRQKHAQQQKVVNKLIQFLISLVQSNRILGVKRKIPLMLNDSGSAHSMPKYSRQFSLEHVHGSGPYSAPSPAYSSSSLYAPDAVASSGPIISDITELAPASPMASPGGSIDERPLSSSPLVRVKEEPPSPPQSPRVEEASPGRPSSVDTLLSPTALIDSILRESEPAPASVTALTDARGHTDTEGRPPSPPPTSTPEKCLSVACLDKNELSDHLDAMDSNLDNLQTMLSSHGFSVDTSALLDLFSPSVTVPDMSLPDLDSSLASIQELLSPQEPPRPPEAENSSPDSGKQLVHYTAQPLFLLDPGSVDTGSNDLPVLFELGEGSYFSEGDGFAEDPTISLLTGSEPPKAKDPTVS

Sequence: CTTCTG
- binding signal (FEV): 1.23 fold enrichment (6-mer frequency, TF over GST control)
- binding signal (ETV5): 1.35 fold enrichment (6-mer frequency, TF over GST control)
- binding signal (HSF1): 2.07 fold enrichment (6-mer frequency, TF over GST control)
- binding signal (SPIC): 1.39 fold enrichment (6-mer frequency, TF over GST control)
- binding signal (ELF4): 1.42 fold enrichment (6-mer frequency, TF over GST control)
- binding signal (ELK4): 1.57 fold enrichment (6-mer frequency, TF over GST control)
- binding signal (ETV2): 1.32 fold enrichment (6-mer frequency, TF over GST control)
- binding signal (ELF3): 1.29 fold enrichment (6-mer frequency, TF over GST control)
- binding signal (CRX): 1.49 fold enrichment (6-mer frequency, TF over GST control)
- binding signal (ETV1): 1.22 fold enrichment (6-mer frequency, TF over GST control)
- binding signal (ERF): 1.28 fold enrichment (6-mer frequency, TF over GST control)
- binding signal (ETV3L): 1.47 fold enrichment (6-mer frequency, TF over GST control)
- binding signal (ETS2): 1.34 fold enrichment (6-mer frequency, TF over GST control)
- binding signal (SPDEF): 1.26 fold enrichment (6-mer frequency, TF over GST control)
- binding signal (ETV7): 1.2 fold enrichment (6-mer frequency, TF over GST control)
- binding signal (ELF5): 1.39 fold enrichment (6-mer frequency, TF over GST control)
- binding signal (ETV3): 1.28 fold enrichment (6-mer frequency, TF over GST control)
- binding signal (ETV6): 1.38 fold enrichment (6-mer frequency, TF over GST control)
